Assay outcomes: PubChem BioAssay, University of Kansas High Throughput Screening Laboratory
Pf apPOL inh: Pf-apPOL DNA polymerase inhibition; inhibition, % at 10 µM; Recombinant Pf-apPOL, molecular beacon fluorescence, 1.5 h; 210,000 compounds, 0.25% hits
mHTT CaM bind: disrupts binding of mutant huntingtin to calmodulin; AID 1671202; P42858; 190,000 compounds, 3.6% hits; AlphaScreen His-mHTT/GST-CaM binding, luminescence; inhibition, % at 15 µM
Of the large screens only hits and unclear results are named; the others gave an inactive call. The full list was thinned out, with hits kept by preference. Rule as the data show it: active = inhibition above about 50%; inactive = the rest.

CC(C)CN1CCN(C(=O)c2cc3cn(C(C)C)cc3s2)CC1	none
Cc1nc2ccccc2n1CC(O)COc1ccc(C(=O)c2ccccc2)cc1 (configuration not stated)	none
CCn1ccnc(NC2CCCCC2)c1=O	none
CCN(CCCNC(=O)Cc1cn(C)c2ccccc12)c1cccc(C)c1	mHTT CaM bind 71
Cc1cccc(C2CCCN2C(=O)c2cc(-c3ccccc3)no2)c1 (configuration not stated)	none
CC(=O)c1ccc(NC2=C(N3CCCC3)C(=O)c3ccccc3C2=O)cc1	mHTT CaM bind 85.7
Cc1nnsc1C(=O)N1CCC(CNC(=O)COc2ccccc2F)CC1	none
CCOc1ccccc1OCCN1CCN(Cc2ccccc2)CC1	none
O=C(Nc1ccc(F)cc1)c1cnc(-c2ccccc2)nc1-c1ccncc1	none
O=[N+]([O-])c1ccc(NCCNS(=O)(=O)Cc2ccccc2)cc1	none
COc1cc(OC)cc(C(=O)NCC(O)Cc2ccccc2)c1 (configuration not stated)	none
CCN1CCC2(CC1)N=C(c1ccc(C)cc1C)CC(c1cc(Cl)ccc1O)N2 (configuration not stated)	mHTT CaM bind 89.6
COc1ccc(CNc2cc([N+](=O)[O-])ccc2OC)cc1	none
O=C(NCc1ccc2c(c1)OCO2)c1ccc(-c2ccc(F)cc2)nc1	none
CN1C(=O)/C(=C\c2nc3ccccc3c(=O)[nH]2)c2ccccc21	none
CCCCC(=O)NC(c1ccccc1Cl)c1cc([N+](=O)[O-])c2cccnc2c1O (configuration not stated)	mHTT CaM bind 100
OCCCn1c(-c2ccc(Br)cc2)csc1=Nc1ccccc1	mHTT CaM bind 59
Nc1ccc(C23CC4CC(CC(C4)C2)C3)cc1	mHTT CaM bind 58.5
O=C1c2ccccc2C(=O)N1Cn1cc(-c2cccc(C(F)(F)F)c2)nn1	none
C[C@H](c1ccccc1)N1C[C@@H](COCc2ccccc2)Oc2cc(N3CC[C@@H](N(C)C)C3)ccc2S1(=O)=O	mHTT CaM bind 100
COc1cc(NC(=O)N2CC3CCCN3c3ccccc32)cc(OC)c1 (configuration not stated)	none
Cc1ccccc1CC(=O)N1CCC(CCOc2cccnc2)CC1	none
Cc1ccc(C2CC(c3ccccc3O)=NC3(CCN(C)CC3)N2)cc1 (configuration not stated)	none
COCCc1nc(C2CCCN(Cc3cccs3)C2)n[nH]1 (configuration not stated)	none
Cc1ccc(N(CC(=O)Nc2ccc(C(N)=O)cc2)S(=O)(=O)c2ccc(F)cc2)cc1	none
CN(C)c1ccc(/C=C/c2cc(C(F)(F)F)[nH]c(=O)n2)cc1	none
C=CCN1C(=O)C(C)(C)COc2ccc(NC(=O)C34CC5CC(CC(C5)C3)C4)cc21	none
Cc1ccc(C(=O)N2CCC(CCNS(=O)(=O)c3ccc(F)c(Cl)c3)CC2)cc1	mHTT CaM bind 61.9
COc1ccc(C(=O)N2CCCC2c2cc(C)no2)cc1OC (configuration not stated)	none
CCOc1ccc(N=c2scc(-c3ccc(Br)cc3)n2CCO)cc1	none
O=C(/C=C/c1ccccc1)Nc1c2c(nn1-c1ccc(Cl)cc1)CSC2	mHTT CaM bind 56
CCOc1cc2c(c([N+](=O)[O-])c1)NC(C1CC=CCC1)C1CC=CC21 (configuration not stated)	mHTT CaM bind 71
CCOc1ccc(CNC(=O)c2ccc3c(c2)nc2n3CCCCC2)cc1OC	none
Cc1cccc(C(=O)Nc2cccc(-c3nnc(-c4ccco4)o3)c2)c1	none
O=C(CSc1nccn1-c1ccc([N+](=O)[O-])cc1)Nc1cc(C(F)(F)F)ccc1Cl	mHTT CaM bind 51
Cn1cc(CCC(=O)NCc2ccco2)c2ccccc21	none
O=C1C=CC(=O)C(c2cccc(C(F)(F)F)c2)=C1	mHTT CaM bind 74.0
NNc1ncnc2sc3c(c12)CCC3	mHTT CaM bind 100
Cc1ccc([N+](=O)[O-])cc1N=Cc1cccc([N+](=O)[O-])c1	none
COc1ccccc1C=C1Oc2c(ccc3c2CN(Cc2ccccn2)CO3)C1=O	none
Cc1ccc(N2CCN(S(=O)(=O)c3ccc(Cl)c(Cl)c3)CC2)nn1	none
O=C1NC(=Nc2ccccc2Cl)S/C1=C/c1cccc([N+](=O)[O-])c1	mHTT CaM bind 88
CC(C)N(CC(O)COC1C2(C)CCC(C2)C1(C)C)C(C)C (configuration not stated)	none
COc1ccccc1N1CCN(C(=O)C2CCN(c3nnc(-c4ccccc4)o3)CC2)CC1	none
